{
  "source": "the supplement of paper PMC11006884",
  "note": "About 6,500 targets were measured; listed, in parts, are those with a hit and a random draw of the rest. About 2% of all pairs of compound and target were hits.",
  "data": [
    {"compound": "COC(=O)C#Cc1ccccc1 [methyl 3-phenylpropiolate]", "assay": "log2 ratio of iodoacetamide-alkyne labeling of the cysteine site, DMSO over compound (competition); higher = stronger covalent engagement of the cysteine by the compound, active = 1 or more", "details": "500 µM; treatment time 1 h; system: HEK293T cell lysate", "procedure,_shortened": "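The log2 competition ratio per cysteine is defined as mean reporter intensity in control channels over mean reporter intensity in compound channels. Lysate from HEK293T cells (2 mg/mL) received electrophile (500 µM) or vehicle for 1 h at ambient temperature, followed by iodoacetamide alkyne for 1 h. Samples were clicked to sCIP-TMT reagents, pooled, trypsin-digested overnight at 37 °C, streptavidin-enriched, acid-eluted and run on Orbitrap Eclipse LC-MS/MS with FAIMS, with quantification in FragPipe. Three replicates with duplicate channels were used, and any cysteine quantified in only one replicate was excluded.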", "values": [
      {"target": "ATRIP C74 (UniProt Q8WXE1)", "log2 ratio of iodoacetamide-alkyne labeling": "0.563 (inactive)"},
      {"target": "MASTL C285 (UniProt Q96GX5)", "log2 ratio of iodoacetamide-alkyne labeling": "1.02 (active)"},
      {"target": "POM121 C461 (UniProt Q96HA1)", "sequence (Q96HA1 whole entry, looked up)": "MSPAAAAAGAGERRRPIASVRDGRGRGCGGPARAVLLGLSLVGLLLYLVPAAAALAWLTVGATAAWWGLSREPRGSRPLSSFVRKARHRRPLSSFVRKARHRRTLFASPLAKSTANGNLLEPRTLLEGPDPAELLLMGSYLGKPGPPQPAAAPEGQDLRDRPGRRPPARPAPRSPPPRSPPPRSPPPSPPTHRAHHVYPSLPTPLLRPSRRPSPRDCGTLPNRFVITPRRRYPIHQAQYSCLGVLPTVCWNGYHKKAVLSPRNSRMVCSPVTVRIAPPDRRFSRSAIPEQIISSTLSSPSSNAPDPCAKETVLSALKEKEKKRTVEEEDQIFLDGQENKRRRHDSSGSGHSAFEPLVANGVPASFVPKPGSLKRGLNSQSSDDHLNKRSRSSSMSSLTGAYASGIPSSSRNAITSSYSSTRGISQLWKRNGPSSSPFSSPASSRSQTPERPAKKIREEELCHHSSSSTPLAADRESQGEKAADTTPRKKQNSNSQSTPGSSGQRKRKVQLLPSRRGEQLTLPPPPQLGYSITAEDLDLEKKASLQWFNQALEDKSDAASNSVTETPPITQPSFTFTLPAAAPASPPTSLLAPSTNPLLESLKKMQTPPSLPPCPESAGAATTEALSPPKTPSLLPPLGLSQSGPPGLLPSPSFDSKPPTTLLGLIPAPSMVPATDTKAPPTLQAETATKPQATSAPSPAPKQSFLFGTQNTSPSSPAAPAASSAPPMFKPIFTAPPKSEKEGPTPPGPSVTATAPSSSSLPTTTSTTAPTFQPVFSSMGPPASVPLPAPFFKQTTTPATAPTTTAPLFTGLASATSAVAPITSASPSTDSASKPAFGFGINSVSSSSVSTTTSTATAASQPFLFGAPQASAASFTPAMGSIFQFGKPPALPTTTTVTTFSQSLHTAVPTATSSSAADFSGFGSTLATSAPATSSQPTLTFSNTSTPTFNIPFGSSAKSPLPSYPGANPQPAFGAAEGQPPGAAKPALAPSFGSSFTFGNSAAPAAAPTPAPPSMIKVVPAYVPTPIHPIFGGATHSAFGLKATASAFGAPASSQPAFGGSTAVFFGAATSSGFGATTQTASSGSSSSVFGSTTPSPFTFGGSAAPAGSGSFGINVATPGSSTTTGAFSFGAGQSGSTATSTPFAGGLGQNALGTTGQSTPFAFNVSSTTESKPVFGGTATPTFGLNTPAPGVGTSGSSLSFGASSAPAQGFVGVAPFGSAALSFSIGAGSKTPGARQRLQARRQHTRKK", "log2 ratio of iodoacetamide-alkyne labeling": "0.43 (inactive)"},
      {"target": "SMARCC1 C164 (UniProt Q92922)", "sequence (Q92922 whole entry, looked up)": "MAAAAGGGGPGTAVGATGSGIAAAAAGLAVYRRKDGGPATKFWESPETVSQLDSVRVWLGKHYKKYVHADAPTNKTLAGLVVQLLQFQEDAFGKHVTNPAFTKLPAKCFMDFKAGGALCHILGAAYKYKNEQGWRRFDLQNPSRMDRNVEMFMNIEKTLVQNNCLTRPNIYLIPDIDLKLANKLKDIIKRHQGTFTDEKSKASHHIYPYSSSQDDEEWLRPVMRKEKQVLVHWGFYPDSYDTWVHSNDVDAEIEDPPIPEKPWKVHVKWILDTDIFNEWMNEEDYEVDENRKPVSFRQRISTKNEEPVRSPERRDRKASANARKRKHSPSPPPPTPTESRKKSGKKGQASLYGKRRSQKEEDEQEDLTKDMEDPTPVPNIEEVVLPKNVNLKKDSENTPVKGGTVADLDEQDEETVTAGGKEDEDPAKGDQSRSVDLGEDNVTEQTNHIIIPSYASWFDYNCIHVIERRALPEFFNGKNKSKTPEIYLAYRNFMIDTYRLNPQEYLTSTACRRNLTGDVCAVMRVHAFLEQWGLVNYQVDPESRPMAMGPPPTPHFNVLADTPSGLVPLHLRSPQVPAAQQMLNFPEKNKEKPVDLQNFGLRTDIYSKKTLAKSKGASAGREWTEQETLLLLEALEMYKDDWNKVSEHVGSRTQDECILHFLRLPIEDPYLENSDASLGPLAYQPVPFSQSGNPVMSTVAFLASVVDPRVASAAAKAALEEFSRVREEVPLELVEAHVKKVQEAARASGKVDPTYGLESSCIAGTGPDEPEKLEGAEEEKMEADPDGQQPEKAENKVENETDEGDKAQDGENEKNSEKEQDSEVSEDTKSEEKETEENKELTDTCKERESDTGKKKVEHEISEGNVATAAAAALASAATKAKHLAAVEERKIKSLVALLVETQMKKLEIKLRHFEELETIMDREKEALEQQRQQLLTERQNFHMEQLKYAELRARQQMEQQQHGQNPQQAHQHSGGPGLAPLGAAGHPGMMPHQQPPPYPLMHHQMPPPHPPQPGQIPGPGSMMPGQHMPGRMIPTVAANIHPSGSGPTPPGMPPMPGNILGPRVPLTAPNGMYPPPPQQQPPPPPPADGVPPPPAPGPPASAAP", "log2 ratio of iodoacetamide-alkyne labeling": "0.146 (inactive)"},
      {"target": "EHMT2 C617 (UniProt Q96KQ7)", "log2 ratio of iodoacetamide-alkyne labeling": "0.759 (inactive)"},
      {"target": "UBR4 C1450 (UniProt Q5T4S7)", "log2 ratio of iodoacetamide-alkyne labeling": "0.138 (inactive)"},
      {"target": "PHF3 C1616 (UniProt Q92576)", "log2 ratio of iodoacetamide-alkyne labeling": "1.14 (active)"},
      {"target": "UniProt Q7RTV0_C46", "log2 ratio of iodoacetamide-alkyne labeling": "0.211 (inactive)"},
      {"target": "PARG C963 (UniProt Q86W56)", "sequence (Q86W56 whole entry, looked up)": "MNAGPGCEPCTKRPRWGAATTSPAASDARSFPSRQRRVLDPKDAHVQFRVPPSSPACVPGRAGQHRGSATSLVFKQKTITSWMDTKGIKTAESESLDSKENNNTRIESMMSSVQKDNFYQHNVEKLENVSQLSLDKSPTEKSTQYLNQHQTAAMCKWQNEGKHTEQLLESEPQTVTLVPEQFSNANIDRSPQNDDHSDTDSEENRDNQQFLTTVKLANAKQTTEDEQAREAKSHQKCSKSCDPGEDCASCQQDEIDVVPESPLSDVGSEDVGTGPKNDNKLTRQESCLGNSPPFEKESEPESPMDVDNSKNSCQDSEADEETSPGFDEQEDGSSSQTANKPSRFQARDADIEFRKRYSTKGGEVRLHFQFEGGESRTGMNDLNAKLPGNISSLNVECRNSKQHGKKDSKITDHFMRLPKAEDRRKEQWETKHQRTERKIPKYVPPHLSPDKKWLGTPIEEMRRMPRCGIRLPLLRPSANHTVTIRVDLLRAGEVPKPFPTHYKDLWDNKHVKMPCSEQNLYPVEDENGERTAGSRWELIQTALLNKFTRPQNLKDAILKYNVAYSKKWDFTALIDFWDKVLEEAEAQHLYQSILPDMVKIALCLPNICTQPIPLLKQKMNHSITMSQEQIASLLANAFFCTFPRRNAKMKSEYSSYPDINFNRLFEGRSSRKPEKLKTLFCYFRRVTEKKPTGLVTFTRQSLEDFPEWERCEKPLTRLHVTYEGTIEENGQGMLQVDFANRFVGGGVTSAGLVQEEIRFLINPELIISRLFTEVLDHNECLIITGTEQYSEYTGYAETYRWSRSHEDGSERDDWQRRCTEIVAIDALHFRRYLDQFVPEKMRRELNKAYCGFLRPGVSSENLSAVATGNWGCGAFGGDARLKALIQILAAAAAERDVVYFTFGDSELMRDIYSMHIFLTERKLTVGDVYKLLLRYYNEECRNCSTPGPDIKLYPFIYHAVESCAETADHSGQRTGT", "log2 ratio of iodoacetamide-alkyne labeling": "0.0715 (inactive)"},
      {"target": "DARS2 C371 (UniProt Q6PI48)", "sequence (Q6PI48 whole entry, looked up)": "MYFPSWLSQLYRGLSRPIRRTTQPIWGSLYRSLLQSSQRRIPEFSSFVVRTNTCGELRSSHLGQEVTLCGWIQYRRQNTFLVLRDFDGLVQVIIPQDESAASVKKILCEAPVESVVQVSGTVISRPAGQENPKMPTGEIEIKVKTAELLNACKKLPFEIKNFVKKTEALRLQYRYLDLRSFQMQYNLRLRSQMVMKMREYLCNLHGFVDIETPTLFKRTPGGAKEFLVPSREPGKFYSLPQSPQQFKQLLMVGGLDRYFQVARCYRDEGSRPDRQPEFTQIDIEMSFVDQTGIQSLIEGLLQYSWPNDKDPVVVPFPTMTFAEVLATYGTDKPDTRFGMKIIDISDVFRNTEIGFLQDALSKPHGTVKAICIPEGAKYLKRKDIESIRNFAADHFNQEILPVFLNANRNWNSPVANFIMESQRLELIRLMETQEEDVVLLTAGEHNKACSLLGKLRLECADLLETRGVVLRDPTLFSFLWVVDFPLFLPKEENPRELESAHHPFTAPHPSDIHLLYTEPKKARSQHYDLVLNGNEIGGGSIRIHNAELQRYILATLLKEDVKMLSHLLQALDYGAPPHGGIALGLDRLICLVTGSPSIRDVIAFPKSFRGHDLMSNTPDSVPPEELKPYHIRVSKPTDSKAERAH", "log2 ratio of iodoacetamide-alkyne labeling": "0.442 (inactive)"},
      {"target": "ZFR C974 (UniProt Q96KR1)", "sequence (Q96KR1 whole entry, looked up)": "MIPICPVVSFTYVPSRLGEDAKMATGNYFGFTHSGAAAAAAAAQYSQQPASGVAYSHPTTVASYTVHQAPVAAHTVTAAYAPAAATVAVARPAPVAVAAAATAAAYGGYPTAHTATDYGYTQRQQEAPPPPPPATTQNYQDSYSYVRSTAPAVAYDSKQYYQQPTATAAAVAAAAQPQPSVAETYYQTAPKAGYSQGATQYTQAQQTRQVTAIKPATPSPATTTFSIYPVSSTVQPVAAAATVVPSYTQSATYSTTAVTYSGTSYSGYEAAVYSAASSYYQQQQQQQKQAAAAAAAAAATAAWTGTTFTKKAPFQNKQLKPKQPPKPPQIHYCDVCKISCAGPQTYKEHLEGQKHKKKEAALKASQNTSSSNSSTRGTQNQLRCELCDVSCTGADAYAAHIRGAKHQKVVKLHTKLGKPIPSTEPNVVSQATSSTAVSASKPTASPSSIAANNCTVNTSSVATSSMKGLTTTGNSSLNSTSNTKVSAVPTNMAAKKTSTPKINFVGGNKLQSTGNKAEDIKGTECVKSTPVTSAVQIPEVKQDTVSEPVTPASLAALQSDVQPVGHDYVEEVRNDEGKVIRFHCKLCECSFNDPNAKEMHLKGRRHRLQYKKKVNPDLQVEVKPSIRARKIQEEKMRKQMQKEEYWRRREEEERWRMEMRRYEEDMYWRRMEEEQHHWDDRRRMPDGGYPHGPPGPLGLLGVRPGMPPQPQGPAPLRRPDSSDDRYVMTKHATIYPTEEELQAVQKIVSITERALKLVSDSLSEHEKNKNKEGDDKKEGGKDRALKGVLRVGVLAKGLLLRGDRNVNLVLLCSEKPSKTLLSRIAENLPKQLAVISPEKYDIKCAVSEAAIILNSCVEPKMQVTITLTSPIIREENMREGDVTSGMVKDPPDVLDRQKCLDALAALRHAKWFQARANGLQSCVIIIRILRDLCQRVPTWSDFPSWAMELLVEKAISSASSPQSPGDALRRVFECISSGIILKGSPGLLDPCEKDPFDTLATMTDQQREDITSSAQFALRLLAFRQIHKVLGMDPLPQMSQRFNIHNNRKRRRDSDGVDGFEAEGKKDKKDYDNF", "log2 ratio of iodoacetamide-alkyne labeling": "0.302 (inactive)"},
      {"target": "UniProt Q86YR5_C515", "log2 ratio of iodoacetamide-alkyne labeling": "1.7 (active)"}
    ]}
  ]
}
